This note sets out measurements from PubChem BioAssay (Tox21).

In assay [1] the target is Estrogen receptor beta (Homo sapiens) (UniProt Q92731). Nature of the assay: qHTS assay to identify small molecule agonists of the estrogen receptor beta (ER-beta) signaling pathway (AID 1259377; active = well fitted activation curve with a large enough effect in the signal ratio in the repeat runs, not every such curve was filed as active; the % refers to the signal ratio). A digest of the protocol: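 Agonist mode cell assay in GripTite HEK293T cells expressing an ER-beta fusion that drives beta-lactamase from an Upstream Activator Sequence; 16 hr compound exposure at 37C, then 2 h LiveBLAzer B/G FRET substrate at room temperature, fluorescence read-out.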
Background: qHTS replaces the single test concentration by a dilution series.

Assay [2] has the same target. As to the kind of experiment: qHTS assay to identify small molecule antagonists of the estrogen receptor beta (ER-beta) signaling pathway (AID 1259378; active = well fitted inhibition curve with a large enough effect in the signal ratio in the repeat runs, not every such curve was filed as active; the % refers to the signal ratio). In a few lines:
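ER-beta-UAS-bla HEK293T (GripTite) cells in 2% charcoal-stripped FBS medium were preincubated 6 hr at 37C, dosed with compound, then stimulated with 1 nM E2 (final) for 16 hr; beta-lactamase reporter read by B/G FRET fluorescence after 2 hr substrate loading.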

A short description of assay [3]: qHTS assay to identify small molecule agonists of the androgen receptor (AR) signaling pathway in the presence of an antagonist - cell viability counter screen (AID 1259379; active = well fitted curve in the direction sought with a large enough effect in the repeat runs; an effect the other way counts as inactive or inconclusive;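 also: MDA-kb2 human breast cancer cells carrying an MMTV luciferase reporter; series mostly up to about 92 µM; nearly all actives have a fitted effect of over 25% in size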). A digest of the protocol: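 A CellTiter-Fluor read-out measured viability of MDA-kb2 reporter cells (MMTV promoter with AR and GR response elements). Treatment: nilutamide 3.0uM final with compounds at 15 concentrations, 16 hr, 37C, 0% CO2.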

Assay [4] in a line: qHTS assay to identify small molecule agonists of the estrogen receptor beta (ER-beta) signaling pathway - cell viability counter screen (AID 1259380; active = well fitted curve in the direction sought with a large enough effect in the repeat runs; an effect the other way counts as inactive or inconclusive; also: nearly all actives have a fitted effect of over 30% in size). A digest of the protocol:
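Cells used were ER-beta-UAS-bla HEK293T in medium with 2% charcoal-stripped FBS. They were treated for 16 hr at 37C. Viability came from CellTiter-Glo luminescence.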

Assay [5] can be described thus: qHTS assay to identify small molecule antagonists of the estrogen receptor beta (ER-beta) signaling pathway - cell viability counter screen (AID 1259382; active = well fitted curve in the direction sought with a large enough effect in the repeat runs; an effect the other way counts as inactive or inconclusive; also: nearly all actives have a fitted effect of over 55% in size; also: potency is read from the fitted curve at half-maximal effect). A digest of the protocol:
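Agonist-stimulated (1nM E2) ER-beta-UAS-bla HEK293T cells are incubated with library compounds for 16 hr at 37C. Cell viability is then assessed in the reporter-assay wells by adding CellTiter-Glo and reading luminescence after 30 min.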

Assay [6] deals with Estrogen receptor (Homo sapiens) (UniProt P03372). Nature of the assay: qHTS assay to identify small molecule agonists of the estrogen receptor alpha (ER-alpha) signaling pathway in the presence of an antagonist (AID 1259383). Also: top concentration of the series differs between compounds; nearly all actives have a fitted effect of over 15% in size. In a few lines:
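Using VM7Luc4E2 cells seeded 24hr before treatment, antagonist ICI-182,780 (10.0nM final) was added, followed by compounds at 15 concentrations. Plates incubated 22hr; ONE-Glo luminescence quantified reporter activity.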

The nature of assay [7]: qHTS assay to identify small molecule agonists or antagonists of the thyroid stimulating hormone receptor (TSHR) signaling pathway - wild type cell line counter screen (AID 1259384). In a few lines:
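Wild-type HEK293 cells were plated 18 h at 37 C/5% CO2, pin-dosed with compound plus Ro20-1724 medium, held 30 min at room temperature, then given cAMP-d2 and anti-cAMP-cryptate; fluorescence was read after 1 h. Fifteen concentrations, triplicate.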

Assay [8] addresses Thyrotropin receptor (Homo sapiens) (UniProt P16473). As to the kind of experiment: qHTS assay to identify small molecule antagonists of the thyroid stimulating hormone receptor (TSHR) signaling pathway (AID 1259385). Also: nearly all actives have a fitted effect of over 20% in size. A digest of the protocol: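 TSHR-HEK293 cells were plated and held 18 h at 37C/5% CO2, then given compound plus Ro20-1724 and stimulated with TSH at 1.5 ng/mL final. After 30 min at room temperature, cAMP was detected with cAMP-d2/anti-cAMP-cryptate (1 h) by fluorescence.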

A short description of assay [9]: qHTS assay to identify small molecule agonists of the estrogen receptor alpha (ER-alpha) signaling pathway in the presence of an antagonist - cell viability counter screen (AID 1259386; active = well fitted curve in the direction sought with a large enough effect in the repeat runs; an effect the other way counts as inactive or inconclusive;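 also: series mostly up to about 92 µM; cells exposed to compounds for 22 h at 37 °C before the viability read; nearly all actives have a fitted effect of over 30% in size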). A digest of the protocol:
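ICI-182,780 at 10.0nM final accompanies the compound titration (15 concentrations, 22hr, 37C) on VM7Luc4E2 cells. The CellTiter-Fluor fluorescence readout runs in the same wells as the luciferase assay.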

Assay [10] deals with Progesterone receptor (Homo sapiens) (UniProt P06401). As to the kind of experiment: qHTS assay to identify small molecule agonists of the progesterone receptor (PR) signaling pathway (AID 1346784). Also: nearly all actives have a fitted effect of over 30% in size. Also: potency is read from the fitted curve at half-maximal effect. In a few lines: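 Cells (PR-UAS-bla HEK 293T, GripTite) were plated in assay medium containing 2% charcoal-stripped FBS and incubated 6 hr. Test compounds in DMSO were added for 16 hr at 37C. FRET substrate was then loaded for 2 hr at room temperature before fluorescence reading.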

Assay [11] can be described thus: qHTS assay to identify small molecule antagonists of the progesterone receptor (PR) signaling pathway - cell viability counter screen (AID 1346798; active = well fitted curve in the direction sought with a large enough effect in the repeat runs; an effect the other way counts as inactive or inconclusive; also: series mostly up to about 92 µM; nearly all actives have a fitted effect of over 50% in size). In a few lines:
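Counter screen for cytotoxicity: viability of PR-UAS-bla HEK293T cells was measured with CellTiter-Glo luminescence following 16 hr compound exposure in the presence of R5020.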

The nature of assay [12]: qHTS assay to identify small molecule agonists of the progesterone receptor (PR) signaling pathway - cell viability counter screen (AID 1346799). Also: nearly all actives have a fitted effect of over 45% in size. Also: potency is read from the fitted curve at half-maximal effect. A digest of the protocol:
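Cells (PR-UAS-bla HEK293T) are plated at 3,000/well in 2% charcoal-stripped FBS medium, rested 6 hr, dosed and incubated 16 hr at 37C. CellTiter-Glo is then added and luminescence measured after 30 min at room temperature.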

Assay [13] can be described thus: qHTS assay to identify small molecule antagonists of the TGF-beta/Smad signaling pathway - cell viability counter screen (AID 1346824; active = well fitted curve in the direction sought with a large enough effect in the repeat runs; an effect the other way counts as inactive or inconclusive; also: nearly all actives have a fitted effect of over 50% in size). In a few lines: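 SBE-bla HEK 293T cells were plated overnight at 37 C, then given compounds in DMSO plus TGF-beta1 (added as 0.25 ng/mL solution) for 5 hr. After the bla read, CellTiter-Glo was added to the same wells and luminescence read after 30 min at room temperature.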

Assay [14] is described as follows: qHTS assay to identify small molecule agonists of the TGF-beta/Smad signaling pathway - cell viability counter screen (AID 1346829; active = well fitted curve in the direction sought with a large enough effect in the repeat runs; an effect the other way counts as inactive or inconclusive; also: top concentration of the series differs between compounds; nearly all actives have a fitted effect of over 45% in size). In a few lines: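 SBE-bla HEK 293T cells plated overnight, compound exposure 5 hr at 37 C. Viability read in the same wells by CellTiter-Glo luminescence after 30 min at room temperature, following the beta-lactamase read.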
Assay [15] can be described thus: qHTS assay to identify small molecule agonists of the TGF-beta/Smad signaling pathway (AID 1346859; active = well fitted activation curve with a large enough effect in the signal ratio in the repeat runs, not every such curve was filed as active; the % refers to the signal ratio; also: series mostly up to about 77 µM). A digest of the protocol:
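Reporter line: HEK 293T with stably integrated SBE-controlled beta-lactamase. Compound exposure lasts 5 hr at 37 C and 5% CO2; substrate loading follows for 2 hr at room temperature, with emission read at 460 and 530 nm.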

The target in assay [16] is Thyrotropin-releasing hormone receptor (Homo sapiens) (UniProt P34981). Nature of the assay: qHTS assay to identify small molecule antagonists of the thyrotropin-releasing hormone receptor (TRHR) signaling pathway (AID 1346877; active = well fitted inhibition curve with a large enough effect in the repeat runs, not every such curve was filed as active; also: series mostly up to about 51 µM). In a few lines:
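Screening used HEK293 cells engineered with TRHR, with a brief 5 min room-temperature compound exposure preceding addition of TRH to 1 nM. The read-out was kinetic calcium-dye fluorescence, concentration-response from 15 doses in triplicate.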

For assay [17] the target is unchanged. Nature of the assay: qHTS assay to identify small molecule agonists of the thyrotropin-releasing hormone receptor (TRHR) signaling pathway (AID 1346891).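 Also: HEK293 cells expressing TRHR with calcium dye readout; series mostly up to about 58 µM.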 In a few lines: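 Cells: TRHR-Hek293, seeded and incubated 18 h. Dye loading: 2 h at 37 °C. Compound added from DMSO stock by pin tool. Read-out: kinetic calcium fluorescence over 3 min.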
Assay [18] in a line: qHTS assay to identify small molecule antagonists of the sonic hedgehog signaling (Shh) pathway (AID 1259369). Also: nearly all actives have a fitted effect of over 45% in size. Also: potency is read from the fitted curve at half-maximal effect. In a few lines:
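Conditioned medium drives Shh signalling in 3T3Gli1-Luc cells; compounds in DMSO co-applied, 24hr at 37 C, then luciferase luminescence.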

Assay [19] addresses Androgen receptor (Homo sapiens) (UniProt P10275). Nature of the assay: qHTS assay to identify small molecule agonists of the androgen receptor (AR) signaling pathway in the presence of an antagonist (AID 1259381). Also: nearly all actives have a fitted effect of over 15% in size. Also: potency is read from the fitted curve at half-maximal effect. A digest of the protocol: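 Using human MDA-kb2 cells with an MMTV promoter–luciferase construct (AR and GR response elements), agonist activity is scored under 3.0uM nilutamide (final) co-treatment; 16hr incubation, 37C, luminescence readout via ONE-Glo.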

In assay [20] the target is Progesterone receptor (Homo sapiens) (UniProt P06401). Nature of the assay: qHTS assay to identify small molecule antagonists of the progesterone receptor (PR) signaling pathway (AID 1346795; active = well fitted inhibition curve with a large enough effect in the signal ratio in the repeat runs, not every such curve was filed as active; the % refers to the signal ratio). In a few lines: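 Antagonist mode: compounds tested against 1 nM (final) promegestone stimulation in HEK293T cells expressing PR-UAS-bla reporter, 16 hr at 37C, 5% CO2; beta-lactamase activity detected via B/G FRET substrate after 2 hr at room temperature.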

Results filed as inconclusive are left out. The source made the active and inactive calls. Unless noted, calls follow the shape of the full dose curve.

Sequence of Thyrotropin-releasing hormone receptor (Homo sapiens) (P34981 whole entry, looked up): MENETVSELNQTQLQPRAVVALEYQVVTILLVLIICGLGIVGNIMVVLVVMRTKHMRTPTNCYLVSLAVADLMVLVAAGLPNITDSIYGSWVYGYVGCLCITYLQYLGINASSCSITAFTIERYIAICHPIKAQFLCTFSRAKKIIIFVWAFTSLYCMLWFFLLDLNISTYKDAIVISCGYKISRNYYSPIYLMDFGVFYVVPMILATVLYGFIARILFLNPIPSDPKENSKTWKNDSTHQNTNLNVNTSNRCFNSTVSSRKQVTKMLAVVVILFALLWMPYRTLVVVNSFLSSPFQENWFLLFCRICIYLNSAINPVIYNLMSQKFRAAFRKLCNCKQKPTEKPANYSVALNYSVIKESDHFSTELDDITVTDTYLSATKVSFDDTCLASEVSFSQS
Sequence of Progesterone receptor (Homo sapiens) (P06401 whole entry, looked up): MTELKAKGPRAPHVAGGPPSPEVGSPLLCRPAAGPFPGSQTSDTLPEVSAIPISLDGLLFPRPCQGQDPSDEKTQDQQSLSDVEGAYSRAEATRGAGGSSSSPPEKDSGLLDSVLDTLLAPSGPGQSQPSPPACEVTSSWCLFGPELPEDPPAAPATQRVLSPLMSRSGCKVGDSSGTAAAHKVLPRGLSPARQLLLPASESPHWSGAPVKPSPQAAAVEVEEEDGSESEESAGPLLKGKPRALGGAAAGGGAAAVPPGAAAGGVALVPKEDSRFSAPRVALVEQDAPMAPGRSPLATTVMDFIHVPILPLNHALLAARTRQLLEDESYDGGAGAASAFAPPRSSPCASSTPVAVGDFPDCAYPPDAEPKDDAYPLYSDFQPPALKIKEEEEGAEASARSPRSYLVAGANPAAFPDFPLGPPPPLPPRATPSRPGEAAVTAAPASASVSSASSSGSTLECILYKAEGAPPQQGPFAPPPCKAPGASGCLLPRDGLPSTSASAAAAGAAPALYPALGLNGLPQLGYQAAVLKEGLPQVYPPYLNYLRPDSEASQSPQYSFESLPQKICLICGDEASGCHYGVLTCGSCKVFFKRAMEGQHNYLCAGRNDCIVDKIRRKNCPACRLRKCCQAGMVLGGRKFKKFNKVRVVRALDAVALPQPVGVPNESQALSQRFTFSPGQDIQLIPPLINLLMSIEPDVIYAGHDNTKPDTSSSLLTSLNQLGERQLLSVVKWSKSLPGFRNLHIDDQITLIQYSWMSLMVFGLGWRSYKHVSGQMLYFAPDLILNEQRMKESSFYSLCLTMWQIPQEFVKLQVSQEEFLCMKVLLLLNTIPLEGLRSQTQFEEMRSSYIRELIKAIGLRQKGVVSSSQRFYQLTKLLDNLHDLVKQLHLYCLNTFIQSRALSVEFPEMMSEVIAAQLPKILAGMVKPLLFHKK
Sequence of Estrogen receptor (Homo sapiens) (P03372 whole entry, looked up): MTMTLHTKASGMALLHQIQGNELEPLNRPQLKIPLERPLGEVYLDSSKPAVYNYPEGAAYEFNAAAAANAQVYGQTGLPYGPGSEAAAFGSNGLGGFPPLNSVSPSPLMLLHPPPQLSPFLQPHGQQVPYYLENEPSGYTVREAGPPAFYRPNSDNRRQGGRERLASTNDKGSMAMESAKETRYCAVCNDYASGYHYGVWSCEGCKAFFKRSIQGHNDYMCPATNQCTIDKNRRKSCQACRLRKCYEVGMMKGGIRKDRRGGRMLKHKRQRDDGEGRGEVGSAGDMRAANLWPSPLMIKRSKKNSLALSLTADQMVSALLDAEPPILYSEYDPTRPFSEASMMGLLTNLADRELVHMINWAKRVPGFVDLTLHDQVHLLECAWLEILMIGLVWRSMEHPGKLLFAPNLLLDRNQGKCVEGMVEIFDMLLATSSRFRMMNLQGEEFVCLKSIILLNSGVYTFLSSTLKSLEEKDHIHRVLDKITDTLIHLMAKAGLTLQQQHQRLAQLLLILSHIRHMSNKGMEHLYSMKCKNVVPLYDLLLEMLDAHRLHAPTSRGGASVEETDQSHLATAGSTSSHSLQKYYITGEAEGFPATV
Sequence of Estrogen receptor beta (Homo sapiens) (Q92731 whole entry, looked up, the tested form may be a part): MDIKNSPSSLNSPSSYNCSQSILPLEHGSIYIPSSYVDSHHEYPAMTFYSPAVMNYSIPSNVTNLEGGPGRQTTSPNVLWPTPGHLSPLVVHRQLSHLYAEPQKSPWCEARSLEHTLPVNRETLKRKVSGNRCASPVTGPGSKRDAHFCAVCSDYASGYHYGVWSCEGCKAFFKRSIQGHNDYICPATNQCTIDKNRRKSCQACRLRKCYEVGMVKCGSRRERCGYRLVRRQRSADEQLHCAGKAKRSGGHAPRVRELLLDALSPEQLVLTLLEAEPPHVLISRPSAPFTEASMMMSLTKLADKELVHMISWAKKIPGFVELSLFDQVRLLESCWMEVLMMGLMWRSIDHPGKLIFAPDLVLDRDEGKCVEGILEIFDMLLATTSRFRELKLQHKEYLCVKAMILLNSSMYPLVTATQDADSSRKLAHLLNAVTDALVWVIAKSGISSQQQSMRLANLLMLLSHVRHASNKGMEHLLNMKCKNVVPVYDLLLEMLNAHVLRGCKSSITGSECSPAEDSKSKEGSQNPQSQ
Sequence of Thyrotropin receptor (Homo sapiens) (P16473 whole entry, looked up): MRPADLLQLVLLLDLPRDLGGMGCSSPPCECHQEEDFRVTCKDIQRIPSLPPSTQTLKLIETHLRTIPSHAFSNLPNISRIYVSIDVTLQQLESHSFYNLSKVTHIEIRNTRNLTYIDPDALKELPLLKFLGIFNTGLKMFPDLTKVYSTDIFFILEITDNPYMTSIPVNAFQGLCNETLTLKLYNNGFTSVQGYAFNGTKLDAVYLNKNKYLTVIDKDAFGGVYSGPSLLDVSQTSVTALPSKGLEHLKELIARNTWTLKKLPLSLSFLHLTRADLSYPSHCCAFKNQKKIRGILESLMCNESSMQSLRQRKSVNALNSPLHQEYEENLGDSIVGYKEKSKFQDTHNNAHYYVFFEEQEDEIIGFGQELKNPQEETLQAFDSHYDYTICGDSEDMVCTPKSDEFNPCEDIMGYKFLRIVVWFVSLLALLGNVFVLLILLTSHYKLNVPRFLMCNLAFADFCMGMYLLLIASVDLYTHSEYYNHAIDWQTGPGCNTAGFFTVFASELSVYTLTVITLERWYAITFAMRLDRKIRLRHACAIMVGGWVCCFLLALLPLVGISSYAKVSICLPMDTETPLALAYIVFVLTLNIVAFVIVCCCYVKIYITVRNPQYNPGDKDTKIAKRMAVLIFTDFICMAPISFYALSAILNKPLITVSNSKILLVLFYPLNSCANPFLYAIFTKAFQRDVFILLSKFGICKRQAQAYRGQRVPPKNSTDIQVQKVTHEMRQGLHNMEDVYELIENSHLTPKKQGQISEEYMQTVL
Sequence of Androgen receptor (Homo sapiens) (P10275 whole entry, looked up): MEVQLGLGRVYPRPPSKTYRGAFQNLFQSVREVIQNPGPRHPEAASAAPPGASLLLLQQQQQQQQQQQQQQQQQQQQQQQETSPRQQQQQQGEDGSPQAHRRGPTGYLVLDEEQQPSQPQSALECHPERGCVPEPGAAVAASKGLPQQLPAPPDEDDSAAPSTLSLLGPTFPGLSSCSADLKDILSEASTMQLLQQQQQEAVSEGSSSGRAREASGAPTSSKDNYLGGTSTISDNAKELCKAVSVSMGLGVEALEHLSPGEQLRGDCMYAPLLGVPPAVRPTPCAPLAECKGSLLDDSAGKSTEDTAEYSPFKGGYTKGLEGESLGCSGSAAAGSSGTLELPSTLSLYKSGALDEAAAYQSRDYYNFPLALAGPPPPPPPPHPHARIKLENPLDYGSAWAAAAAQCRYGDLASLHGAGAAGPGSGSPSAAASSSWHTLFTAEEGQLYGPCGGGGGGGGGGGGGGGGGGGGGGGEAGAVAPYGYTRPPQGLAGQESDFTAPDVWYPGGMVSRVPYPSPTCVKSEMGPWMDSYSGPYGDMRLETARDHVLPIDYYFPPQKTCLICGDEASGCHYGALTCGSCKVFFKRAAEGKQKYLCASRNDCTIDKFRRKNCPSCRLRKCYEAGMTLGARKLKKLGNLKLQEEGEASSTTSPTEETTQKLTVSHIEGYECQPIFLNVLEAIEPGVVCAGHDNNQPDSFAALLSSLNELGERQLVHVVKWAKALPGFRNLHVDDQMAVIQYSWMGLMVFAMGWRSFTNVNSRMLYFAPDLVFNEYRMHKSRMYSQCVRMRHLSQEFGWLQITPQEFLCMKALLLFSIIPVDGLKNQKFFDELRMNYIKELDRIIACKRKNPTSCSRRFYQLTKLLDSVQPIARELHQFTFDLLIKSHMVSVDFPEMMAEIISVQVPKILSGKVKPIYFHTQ

Consider `Brc1cc(-c2ccc(Br)c(Br)c2Br)cc(Br)c1Br`, for which the Potency result in assay [1], in assay [2], in assay [3], in assay [4], in [5] and in assay [6] was “inactive” in each case. The Potency entry in [8], in [9], in [10], in assay [11], in assay [12] and in [17] was “inactive” in each case. Further, the call in assay [7], in assay [13], in [14], in assay [15] and in assay [16] was inactive.
For `CN(C(=O)C(Cl)Cl)c1ccc(OC(=O)c2ccco2)cc1`, the Potency result in [18], in assay [3], in assay [19], in assay [5], in [8] and in [9] was “inactive” throughout. Further, the Potency result in assay [10], in [20], in assay [11], in [12] and in assay [17] was “inactive” each time. For the same molecule, the outcome in assay [7], in assay [13], in assay [14], in [15] and in [16] was inactive.
As for `Fc1c(F)c(F)c(Br)c(F)c1F`, the Potency entry in assay [18], in assay [3], in assay [5], in [8], in assay [10] and in [20] was “inactive” each time. Also, the Potency entry in assay [12] and in assay [17] was “inactive” throughout. For the same molecule, the molecule was classed as inactive in [7], in assay [13], in [14], in [15] and in [16].
As to `CO[Si](C)(OC)OC`, the Potency result in assay [1], in assay [2], in [3], in assay [5], in assay [6] and in [8] was “inactive” each time. The Potency entry in assay [9], in [10], in assay [20], in [11], in assay [12] and in [17] was “inactive” in each case. The result in assay [7], in [13], in assay [14], in [15] and in [16] was inactive.
For `Cc1cnc(C)c(C)n1`, the Potency entry in assay [18], in assay [3], in assay [8], in assay [9], in assay [10] and in assay [20] was “inactive” in each case. For the same molecule, the outcome in assay [7], in assay [13], in assay [14] and in assay [15] was inactive. Moreover, in assay [12], the Potency was 28.6 µM (active).
As to `O=C(O)c1c(O)c(-c2ccccc2)nc2ccccc12`, the Potency entry in [18], in [3], in assay [19], in assay [6], in [8] and in assay [10] was “inactive” each time. Further, the Potency entry in assay [12] was “inactive”. Further, the molecule was classed as inactive in [7], in [13], in assay [14] and in assay [15].
As to `CCCCC1C(=O)N(c2ccccc2)N(c2ccc(O)cc2)C1=O` (stereo unspecified), the Potency in [18] was 7.5 µM (active); in assay [5], 29.8 µM (active). Moreover, the Potency entry in assay [19] and in [9] was “inactive” throughout. For the same molecule, the molecule was called inactive in [13].
As for `CCCCCCCCCCOS(=O)(=O)O`, the Potency entry in assay [18], in [3], in assay [5], in [6], in assay [8] and in assay [10] was “inactive” throughout. Besides, the Potency result in assay [20] and in [17] was “inactive” in each case. In addition, the molecule was classed as inactive in [7], in assay [13], in assay [14], in assay [15] and in [16].
Take `CC1C2CC(CC2C2CCCC(O)C2)C1(C)C` (stereo unspecified): the Potency result in assay [18], in assay [3], in [9], in [12] and in assay [17] was “inactive” each time. Moreover, the call in assay [7], in [13], in assay [14], in [15] and in assay [16] was inactive.
As for `CC(=O)[C@H]1CC[C@H]2[C@@H]3C[C@H](C)C4=CC(=O)CC[C@]4(C)[C@H]3[C@@H](O)C[C@]12C`, the Potency result in assay [1], in [2], in assay [3], in assay [4], in [5] and in assay [9] was “inactive” each time. The Potency result in assay [17] was “inactive”. Also, the Potency in assay [19] is 0.0841 µM (active); in assay [10], 0.0067 µM (active). The molecule was classed as inactive in assay [13], in assay [14], in assay [15] and in [16].
